Test results published in PubChem BioAssay (NCATS).
“And” between values parts separate entries of the source, which are not always exact repeats. Equal values may be shown once. Results filed as inconclusive are left out. The source made the active and inactive calls. Unless noted, calls follow the shape of the dose curve; as a rule, active = well fitted curve in the direction sought with a large enough effect; inconclusive = small, poorly fitted or top-dose-only effect, or another doubt; inactive = no such curve, though single readings can be large; an effect the other way counts as inactive or inconclusive.

What was measured:
[1] = Cell Viability - BJ (AID 421; calls by dose curve;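 also: potency is read from the fitted curve at half-maximal effect; cells exposed to compound for 40 hours at 37 °C before readout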); conditions: BJ fibroblast viability, qHTS
Outline: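 Luminescent ATP signal (CellTiter-Glo, 20 min at room temperature) served as the read-out of viable BJ cells after 40 hours of compound treatment. Responses were scaled between DMSO and 100 uM tamoxifen, and AC50 values were obtained by Hill modeling.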

[2] = Cell Viability - MRC5 (AID 434; calls by dose curve;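 also: potency is read from the fitted curve at half-maximal effect; cells exposed to compound for 40 hours at 37 °C; potency reflects cytotoxicity seen as loss of intracellular ATP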); conditions: MRC5 lung fibroblast viability, qHTS
Outline: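 Decrease in intracellular ATP, quantified by luciferase light output, reflects compound toxicity toward MRC5 cells exposed for 40 hr in complete culture medium. Concentration-response curves, scaled between DMSO and 100 uM tamoxifen, gave AC50 values.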

[3] = target: Mitogen-activated protein kinase 10 (Mus musculus) (UniProt Q61831); experiment: JNK3 AlphaScreen Assay (AID 530; active = well fitted curve in either direction with a large enough effect, not every such curve was filed as active;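 also: kinase came from lysate of stimulated human HepG2 cells; signal reports phosphorylation of biotinylated GST-cJun 1-79 at Ser73 with 10 µM ATP; % is scaled to controls: 0 for no effect and ±100 for the full control effect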); conditions: JNK3 lysate, c-Jun phosphorylation; series mostly up to 57.1 µM
Outline: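 Phosphorylation of biotinylated GST-cJun(1-79) at Ser73 is measured by AlphaScreen proximity luminescence. Enzyme is JNK3 in HepG2 lysates activated with interleukin-1beta and tumor necrosis factor alpha; ATP is 10 uM final.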

[4] = Cell Viability - HUV-EC-C (AID 542); conditions: HUV-EC-C endothelial cell viability, qHTS; series mostly up to 92.2 µM; also: % is scaled to controls: 0 for no effect and ±100 for the full control effect; nearly all actives have a fitted effect of over 35% in size
Outline: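 Cells were seeded at 1000 per well and incubated 5 hr at 37 °C before compound addition. After 40 hr at 37 °C, CellTiter-Glo reagent was added for 20 min and luminescence read. AC50 values came from Hill-equation modelling.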

[5] = Cellular Toxicity (caspase-3) HepG2 (AID 654); conditions: HepG2 caspase-3 activation, luminescence, 0% = DMSO only, 100% = tamoxifen; series mostly up to 92.2 µM;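 also: cells exposed to compound for 16 hours before reading; 0% = DMSO alone and 100% = caspase signal from 100 µM tamoxifen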
Outline: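 Caspase 3/7 activation in HepG2 is measured as rising luminescence after a 16 hr treatment at 37 °C. Values are scaled between DMSO basal and 100 uM tamoxifen, and AC50 is fitted with the Hill equation.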

[6] = Cellular Toxicity (caspase-3) HUV-EC-C (AID 656); conditions: HUV-EC-C cells, caspase-3 activation (apoptosis), vehicle = 0, 100 µM tamoxifen = 100%; series mostly up to 92.2 µM
Outline: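 HUV-EC-C endothelial cells, 1000/well, were pre-incubated 5 hr at 37°C, then exposed to compounds for 16 hr at 37°C. Caspase-Glo 3/7 luminescence was read after 20 min at room temperature. AC50 came from Hill fits, normalized to DMSO and 100 uM tamoxifen.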

[7] = Cellular Toxicity (caspase-3) SHSY5Y (AID 657); conditions: SH-SY5Y caspase-3 activation, DMSO zero, 10 µM staurosporine = 100%; series mostly up to 91.7 µM
Outline: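 SH-SY5Y human neuroblastoma cells (1500/well) were treated with compounds for 16 h at 37 °C, then Caspase-Glo 3/7 luminescence was read after 1 h at room temperature. Data normalized to DMSO and 10 uM staurosporine; AC50 from Hill fits.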

[8] = Cellular Toxicity (caspase-3) BJ (AID 658); conditions: BJ fibroblasts, luminescence, normalized: DMSO 0%, staurosporine 100%; series mostly up to 91.7 µM
Outline: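 Plated BJ cells (1000/well) rested 5 hr, received compound for 16 hr at 37 °C, then Caspase-Glo 3/7 reagent for 1 hr at room temperature before luminescence reading.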

[9] = Cellular Toxicity (caspase-3) MRC-5 (AID 659); conditions: MRC-5 cells, luminescence, normalized: DMSO 0%, 10 µM staurosporine 100%; series mostly up to 91.7 µM
Outline: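 Apoptosis readout in MRC-5 cells: luciferase light generated after caspase 3/7 cleaves a peptide-aminoluciferin substrate, measured post 16 hr compound incubation at 37 °C.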

[10] = Cellular Toxicity (caspase-3) Mesangial (AID 660); conditions: mesangial cells, normalized: DMSO 0%, 100 µM tamoxifen 100%; series mostly up to 91.7 µM;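 also: combined caspase 3 and 7 activity read by Caspase-Glo luminescence; cells exposed to compound for 16 h before the caspase read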
Outline: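 Seed cells derived from normal human renal glomeruli, incubate 5 h, add compounds across concentrations and incubate 16 h at 37 °C. Caspase 3/7 activation is then quantified by luciferase light, with AC50 derived by Hill modeling.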

[11] = Cellular Toxicity (caspase-3) H-4-II-E (AID 663); conditions: H-4-II-E rat hepatoma; Potency: caspase-3 activation; series mostly up to 92.2 µM;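 also: cells exposed to compound for 16 hr before readout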
Outline: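 Caspase 3/7 activation measured in H-4-II-E cells in complete culture medium after 16 hr treatment at 37 °C, using luciferase-coupled substrate readout; AC50 values come from Hill-equation fits of normalized concentration-response data.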

[12] = Cellular Toxicity (caspase-3) Hek293 (AID 664); conditions: HEK293 caspase-3 activation, DMSO = 0%, 100 µM tamoxifen = 100%; series mostly up to 92.2 µM;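 also: cells exposed to compound for 16 h at 37 °C before readout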
Outline: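 qHTS, HEK293 (human embryonic kidney), 16 h cpd exposure in complete medium. Caspase-3/7 activation = luminescence increase; normalized to DMSO/100 uM tamoxifen; Hill-fit AC50.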

[13] = Cellular Toxicity (caspase-3) Renal Proximal Tubule (AID 667); conditions: renal proximal tubule cells, primary cells freshly taken from rat, solvent-only wells 0%, staurosporine 100%; series mostly up to 91.7 µM;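 also: cells exposed to compound for 16 hours at 37 °C before detection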
Outline: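 Primary rat proximal tubule cells, 1000/well, 5 h plating at 37 °C, then compound 16 h at 37 °C. Caspase-Glo 3/7 reagent, 1 h RT, luminescence. Normalized to DMSO (basal) and 10 uM staurosporine (100%); Hill-fit AC50.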

[14] = MultiTox-Fluor Cytotoxicity Assay - LYMP1-003 - Live Cells (AID 962); conditions: LYMP1-003 lymphoblastoid cells, MultiTox-Fluor live-cell protease fluorescence; series mostly up to 92.2 µM;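 also: 0% = DMSO only and full loss = 92 µM tetraoctylammonium bromide; cytotoxic hits lower the live-cell protease signal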
Outline: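 Acute cytotoxicity is scored as a drop in live-cell protease activity in human lymphoblastoid LYMP1-003 cells after 16 hr compound exposure at 37 C. AC50 values come from Hill-equation modelling of concentration-response data.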

[15] = qHTS Assay for Identification of Small Molecule Inducers of Hypoxia Response (AID 2120; active = well fitted curve in the direction sought with a large enough effect in the signal ratio, with a control signal flat, not every such curve was filed as active; the % refers to the signal ratio; also: 0% is about no effect); conditions: hypoxia response reporter cells, beta-lactamase ratio readout; series mostly up to 104 µM
Outline: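 Cell-based qHTS for reporter induction: hypoxia response element controlled beta-lactamase in ME-180 cells. Compounds incubated 17 h at 37 degrees C; activity from blue/green (460/530 nm) ratio, inducers ranked by AC50.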

[16] = target: Thyroid hormone receptor beta (Homo sapiens) (UniProt P10828); experiment: qHTS assay for small molecule agonists of thyroid hormone receptor beta signaling (AID 588545; calls by dose curve); conditions: TR-UAS-bla GripTite HEK 293, beta-lactamase ratio, agonist mode, 18 h, percent of T3 response, DMSO as zero; series mostly up to 76.7 µM
Sequence of Thyroid hormone receptor beta (Homo sapiens) (P10828 whole entry, looked up): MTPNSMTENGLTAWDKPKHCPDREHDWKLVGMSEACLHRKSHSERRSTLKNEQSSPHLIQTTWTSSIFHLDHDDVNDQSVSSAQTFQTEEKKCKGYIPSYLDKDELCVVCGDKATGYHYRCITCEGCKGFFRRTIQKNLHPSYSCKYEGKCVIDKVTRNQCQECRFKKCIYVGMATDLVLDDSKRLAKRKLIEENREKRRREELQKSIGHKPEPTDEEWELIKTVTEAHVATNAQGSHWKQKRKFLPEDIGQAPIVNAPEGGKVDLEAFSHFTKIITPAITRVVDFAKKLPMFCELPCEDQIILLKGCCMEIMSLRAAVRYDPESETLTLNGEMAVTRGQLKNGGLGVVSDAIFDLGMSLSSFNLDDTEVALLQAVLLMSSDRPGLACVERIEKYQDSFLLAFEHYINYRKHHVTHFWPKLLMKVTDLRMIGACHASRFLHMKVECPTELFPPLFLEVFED
Outline: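 Agonist activity was read as beta-lactamase CCF4 fluorescence (405 ex, 460/530 em), scaled between DMSO (0%) and 10 nM T3 (100%), then Hill-fitted for EC50 and efficacy. HEK 293 TR-UAS-bla cells in 2% charcoal/dextran FBS medium were exposed 18 h at 37 C.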

[17] = qHTS assay for small molecule antagonists of retinoid X receptor alpha signaling (AID 588546); conditions: HEK293T RXRa-UAS-bla, beta-lactamase ratio, antagonist mode; measured here: W530 green channel, cytotoxicity proxy;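 also: cells stimulated with 9-cis-retinoic acid as agonist; % is scaled to controls: 0 for no effect and ±100 for the full control effect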
Outline: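 Beta-lactamase reporter inhibition, read as CCF4 fluorescence ratio (ex 405, em 460/530 nm) after 2 h at RT. HEK293T UAS-bla cells, 2500/well, were stimulated with 9-cis-RA at 500 or 100 nM final alongside test compound for 18 h at 37 C.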

[18] = target: Peroxisome proliferator-activated receptor alpha (Homo sapiens) (UniProt Q07869); experiment: qHTS assay for small molecule agonists of the peroxisome proliferator-activated receptor alpha (PPARalpha) signaling pathway (AID 651778); conditions: PathHunter PPARalpha complementation, chemiluminescence, 6 h; max response: stronger effect = higher value; also: % of control where 0% means no effect
Sequence of Peroxisome proliferator-activated receptor alpha (Homo sapiens) (Q07869 whole entry, looked up): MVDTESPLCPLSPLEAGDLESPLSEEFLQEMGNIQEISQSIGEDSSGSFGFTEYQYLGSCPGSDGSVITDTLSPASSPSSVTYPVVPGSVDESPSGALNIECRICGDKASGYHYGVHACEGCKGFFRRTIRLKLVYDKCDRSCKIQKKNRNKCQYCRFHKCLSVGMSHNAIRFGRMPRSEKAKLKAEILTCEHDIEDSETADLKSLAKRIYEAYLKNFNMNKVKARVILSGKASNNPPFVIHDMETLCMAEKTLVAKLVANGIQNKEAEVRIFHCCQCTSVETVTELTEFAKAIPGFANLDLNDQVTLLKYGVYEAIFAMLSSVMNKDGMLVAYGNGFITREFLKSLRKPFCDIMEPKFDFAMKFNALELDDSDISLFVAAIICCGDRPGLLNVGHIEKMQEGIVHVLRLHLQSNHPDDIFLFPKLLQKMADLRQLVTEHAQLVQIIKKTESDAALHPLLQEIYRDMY
Outline: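 Cells plated at 2,000/well and held overnight at 37 C, 5% CO2, then compound added by pin tool for 6 hr; after PathHunter detection reagent and 60 min at room temperature, chemiluminescence from enzyme complementation was read.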

[19] = qHTS assay for small molecule agonists of the antioxidant response element (ARE) signaling pathway measured by Nrf2-dependant transcriptional activity (AID 720636; active = well fitted curve in the direction sought with a large enough effect in the repeat runs; an effect the other way counts as inactive or inconclusive;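 also: HepG2 cells with an ARE-driven luciferase reporter; % of control where 0% means no effect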); conditions: ARE-luc HepG2, Nrf2 luciferase reporter, 16 h; series mostly up to 92.4 µM
Outline: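 HepG2 ARE-luc reporter line, 1% dialyzed FBS; 6 hr attachment at 37 C, compound pinned in, 16 hr at 37 C/5% CO2; ONE-Glo, 30 min RT, luminescence read.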

[20] = qHTS assay for cell viability of HEK293 cells (AID 743288); conditions: ATP luminescence (CellTiter-Glo), 18 h; max response: stronger effect = lower value; also: % is scaled to controls: 0 for no effect and ±100 for the full control effect; nearly all actives have a fitted effect of over 50% in size
Outline: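 After 18 h compound exposure at 37 C, parental HEK293 cells (2,000/well) are lysed with CellTiter-Glo and luminescence is read following 30 min at room temperature.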

c1ccccc1
6.17% [middle of 4 runs]: max response [17]
inactive: Potency [1] > 92 µM | Potency [2] > 92 µM | Potency [3] | outcome [4] | outcome [5] | outcome [6] | outcome [7] | outcome [8] | outcome [9] | outcome [10] | Potency [11] | outcome [12] | outcome [13] | Potency [14] | outcome [15] | outcome [16] | max response [18] -1.87% [middle of 4 runs] | Potency [19] | max response [20] 0.515% [middle of 4 runs]

COC(=O)c1ccc(C=O)cc1
inactive: Potency [1] > 92 µM | Potency [2] > 92 µM | Potency [3] | outcome [4] | outcome [5] | outcome [6] | outcome [7] | outcome [8] | outcome [9] | outcome [10] | Potency [11] | outcome [12] | outcome [13] | Potency [14] | outcome [15] | outcome [16] | max response [18] -7.41% and -4.28% | Potency [19] | max response [20] -15.6% and -6.77%
-1.3% and -26.3%: max response [17]

COCC(=O)O
10.5% and -3.07%: max response [17]
inactive: Potency [1] > 92 µM | Potency [2] > 92 µM | Potency [3] | outcome [4] | outcome [5] | outcome [6] | outcome [7] | outcome [8] | outcome [9] | outcome [10] | Potency [11] | outcome [12] | outcome [13] | Potency [14] | outcome [15] | outcome [16] | max response [18] -0.223% and -0.993% | Potency [19] | max response [20] -1.06% and 2.91%

C/C=C\c1ccc(OC)cc1
inactive: Potency [1] > 92 µM | Potency [2] > 92 µM | Potency [3] | outcome [4] | outcome [5] | outcome [6] | outcome [7] | outcome [8] | outcome [9] | outcome [10] | Potency [11] | outcome [12] | outcome [13] | Potency [14] | outcome [15] | outcome [16] | max response [18] -5.71% | Potency [19] | max response [20] 8.66%
1.79%: max response [17]

Cc1ccc([N+](=O)[O-])cc1N
inactive: Potency [1] > 92 µM | Potency [2] > 92 µM | Potency [3] | outcome [4] | outcome [5] | outcome [6] | outcome [7] | outcome [8] | outcome [9] | outcome [10] | Potency [11] | outcome [12] | outcome [13] | Potency [14] | outcome [15] | outcome [16] | max response [18] -4.31% and -1.18% | Potency [19] | max response [20] -2.6% and -12%
-2.85% and -10.6%: max response [17]

COC(=O)c1ccc(C)cc1
-12.4% and -3.35%: max response [17]
inactive: Potency [1] > 92 µM | Potency [2] > 92 µM | Potency [3] | outcome [4] | outcome [5] | outcome [6] | outcome [7] | outcome [8] | outcome [9] | outcome [10] | Potency [11] | outcome [12] | outcome [13] | Potency [14] | outcome [15] | outcome [16] | max response [18] 0.456% and 0.65% | Potency [19] | max response [20] 4.41% and -4.05%

COc1c2ccoc2cc2oc(=O)ccc12
-1.57%: max response [17]
inactive: Potency [1] > 92 µM | Potency [2] > 92 µM | Potency [3] | outcome [4] | outcome [5] | outcome [6] | outcome [7] | outcome [8] | outcome [9] | outcome [10] | Potency [11] | outcome [12] | outcome [13] | Potency [14] | outcome [15] | outcome [16] | max response [18] -2.53% | Potency [19] | max response [20] -2.26%

CC1(C)CC(N=C=O)CC(C)(CN=C=O)C1 (stereo unspecified)
inactive: Potency [1] > 92 µM | Potency [2] > 92 µM | Potency [3] | outcome [4] | outcome [5] | outcome [6] | outcome [7] | outcome [8] | outcome [9] | outcome [10] | Potency [11] | outcome [12] | outcome [13] | Potency [14] | outcome [15] | outcome [16] | max response [18] -1.83% and -0.793% | Potency [19] | max response [20] -4.37% and 1.94%
-0.108% and -15.8%: max response [17]

CN1CC[C@H](CN2c3ccccc3Sc3ccccc32)C1
inactive: activity change, negative = inhibition [3] 0.762% [at 11.4 µM]
